The campaign covered roughly 5,500 compounds. About 2,000 (36%) were called active. Roughly 18% stayed inconclusive and do not appear here. No stated cut-off is given here; in the data, active means normalized growth mostly below about 0.91 (no sharp cut-off); inconclusive means no clear call, values can overlap the other calls; inactive means mostly above about 0.92. The list shows a part of the results.
Assay: chemical genetic growth profiling, strain panel (AID 1159580);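 further: tested at 20 µM; growth read once vehicle control cultures reached saturation at 30 °C; 1 = growth at the plate median or of vehicle wells; lower values mean less growth of the strain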
Conditions: S. cerevisiae deletion strains, growth OD

Measured: normalized growth

Cn1cc(C2=C(c3ccc(Cl)cc3Cl)C(=O)NC2=O)c2ccccc21
inactive: locus YAL040C, strain CLN3, hits give low values 1.02 | locus YCL061C, strain MRC1 (second series), hits give low values 1.01 | locus YDR363W, strain ESC2, hits give low values 1.01 | locus YER002W, strain NOP16, hits give low values 0.994 | locus YMR263W, strain SAP30, hits give low values 1.01 | locus YNL175C, strain NOP13, hits give low values 1 | locus YNL197C, strain WHI3, hits give low values 1 | locus YNL224C, strain SQS1, hits give low values 1.02 | locus YNL322C, strain KRE1, hits give low values 1 | locus YOR083W, strain WHI5 (second series), hits give low values 1.01 | locus YPL241C, strain CIN2, hits give low values 1.01
